S1P4 ag = activates the human S1P4 receptor. activation, % at 4.98 µM. AID 1509. S1P4-expressing cell line, agonist reporter assay. O95977. 220,000 compounds, 0.35% hits; in the data active = activation above about 11%;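 also: 0% = DMSO vehicle and 100% = reference agonist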
Target sequence (O95977 whole entry, looked up): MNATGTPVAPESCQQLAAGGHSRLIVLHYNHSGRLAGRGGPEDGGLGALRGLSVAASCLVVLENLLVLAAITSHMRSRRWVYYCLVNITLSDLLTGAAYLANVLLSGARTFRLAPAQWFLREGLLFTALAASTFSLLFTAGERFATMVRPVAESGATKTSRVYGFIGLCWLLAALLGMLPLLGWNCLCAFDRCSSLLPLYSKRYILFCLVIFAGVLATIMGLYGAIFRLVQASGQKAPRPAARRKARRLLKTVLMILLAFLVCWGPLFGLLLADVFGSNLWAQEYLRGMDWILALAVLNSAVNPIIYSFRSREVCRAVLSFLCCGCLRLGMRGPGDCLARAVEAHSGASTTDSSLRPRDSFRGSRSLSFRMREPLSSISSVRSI
S1P4 antagonist = blocks the human S1P4 receptor; S1P4-expressing cells, antagonist mode, reporter read-out; inhibition, % at 4.98 µM; AID 1510; 220,000 compounds, 0.26% hits; in the data active = inhibition above about 29%;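 also: 0% = wells stimulated with agonist and 100% = vehicle wells without agonist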
GALR2 ag = agonists of human galanin receptor 2 (GALR2). AID 803. 140,000 compounds, 0.48% hits. activation, % (concentration not given with the values). GALR2-expressing cells, agonist activation read-out; in the data active = activation above about 5%, passing the limit was not always enough;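 also: 0% = vehicle buffer wells and 100% = reference agonist at full effect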
GALR2 antag = antagonists of human galanin receptor 2 (GALR2); O43603; GALR2-expressing cells, antagonist mode; inhibition, % at 4 µM; 140,000 compounds, 0.39% hits; AID 828; in the data active = inhibition above about 27%;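 also: cells stimulated with galanin 1-16 at roughly its EC80; 0% = agonist challenge control and 100% = basal control without agonist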
S1P3 antagonist = antagonists of human S1P3 receptor; Q99500; 170,000 compounds, 0.27% hits; inhibition, % at 4.98 µM; AID 485; CHO S1P3 NFAT-BLA reporter, FRET fluorescence, antagonist mode;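 active = inhibition above the plate cutoff, the mean inhibition of test wells on that plate plus 3 SD, cut at about 28% in these data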;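 also: cells challenged with S1P at its EC80 of 0.8 µM; blue over green emission ratio from cleaved BLA substrate after 4 h stimulation; 0% = S1P-stimulated wells and 100% = unstimulated DMSO-only wells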
GALR2 agon conf = GALR2 (human) agonism confirmed; shares compounds with GALR2 ag; GALR2-expressing cells, agonist activation; activation, % at 5.6 µM; 460 compounds, 10% hits; AID 864; in the data active = activation above about 8.4%;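 also: 0% = buffer-only vehicle wells and 100% = full reference agonist response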
BLA activ ctr = beta-lactamase activation, GALR2 counterscreen; shares compounds with GALR2 ag; CHO NFAT-bla reporter, beta-lactamase FRET activation; activation, % at 5.6 µM; 460 compounds, 10% hits; AID 865;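 active = activation above the screen-wide mean activation plus 3 SD, cut at about 8% in these data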;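 also: 0% = DMSO with PBS wells and 100% = thapsigargin positive control wells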
* = called active by the depositor; nt = no result given. The list is not random: actives were taken first. Their share in the collection is about 1.3%.

SMILES	S1P4 ag	S1P4 antagonist	GALR2 ag	GALR2 antag	S1P3 antagonist	GALR2 agon conf	BLA activ ctr
Cc1cc2c(c(=O)n1Cc1ccc3c(c1)OCO3)C(c1cccnc1)C(C#N)=C(N)O2 (stereo not drawn)	0.9	-1.9	23.3*	-2.6	-4.0	-0.8	-1.6
COc1ccc(C(=O)CSc2nnc(C3CC3)n2N)cc1	0.0	3.7	21.4*	-2.9	nt	-1.0	-1.6
CCCCNC(=O)NC(C(=O)OC)C12CC3CC(CC(C3)C1)C2 (stereo not drawn)	-1.0	12.1	nt	nt	-7.6	nt	nt
COc1cc(C2NC(=O)C(C#N)=C(S)N2c2ccc(C)cc2)ccc1OC(C)C (stereo not drawn)	2.2	-6.1	90.8*	-7.8	nt	-0.7	-1.8
Cc1ccc(N2C(=O)c3cccc4c(C(=O)O)ccc(c34)C2=O)cc1	0.8	-20.2	nt	nt	-19.0	nt	nt
CCc1ccc(-c2cc(C(F)(F)F)n3nc(C(=O)Nc4c(C)nn(Cc5ccc(F)cc5)c4C)cc3n2)s1	-2.3	-0.7	13.1*	-14.2	nt	1.9	1.8
COc1ccc(NC(=O)C2=C(C)C(=O)OC23CCC(C)CC3)cc1Cl (stereo not drawn)	1.6	-0.6	84.4*	-23.9	nt	-0.7	-1.5
COc1ccccc1N(C)S(=O)(=O)c1ccc(C(=O)OC(C)C(=O)NCc2ccc3c(c2)OCO3)cc1 (stereo not drawn)	-2.8	-2.6	nt	nt	-6.7	nt	nt
CN(/N=C/C=C/c1ccccc1)C1=NS(=O)(=O)c2ccccc21	1.9	4.8	-0.5	5.8	-22.9	nt	nt
O=C(NNc1ccc(C2CCCCC2)cc1)C(O)(c1ccccc1)c1cccs1 (stereo not drawn)	1.1	-4.8	12.8*	8.1	nt	-0.6	-2.4
Cn1cccc1/C=C(/C#N)c1ccc(F)cc1	-0.7	-12.7	nt	nt	-8.8	nt	nt
CCC1C(c2ccccc2)N(C)C(c2ccccc2)CC1(O)c1ccccc1 (stereo not drawn)	0.4	-3.0	nt	nt	21.5	nt	nt
CC1=C(C)CC(C(=O)NNC(=O)c2ccccc2)C(C(=O)O)C1 (stereo not drawn)	-0.2	-6.8	-2.3	10.2	nt	nt	nt
Cn1nc(OC(=O)Nc2ccc(F)cc2)cc1C(F)(F)F	-3.5	7.2	62.3*	-2.3	nt	-1.2	-2.5
CCCNC(=S)N1CCC(c2nc3cc(C)c(C)cc3[nH]2)CC1	0.8	-24.3	32.5*	-9.9	nt	-0.6	-1.5
CCOC(=O)C(NC(=O)c1ccccc1)=C(C)C	3.1	-19.7	11.1	-1.9	nt	-1.4	-2.6
CC(NC(=O)Nc1ccc(Cl)c(Cl)c1)C(c1ccccc1)N1CCOCC1 (stereo not drawn)	0.5	-20.5	8.7*	-17.7	-14.9	6.4	25.1*
CC1(/[N+]([O-])=C/c2ccccc2F)CCCCC1=O (stereo not drawn)	-0.1	1.4	nt	nt	6.0	nt	nt
CC1OC2(OC1C)C(=O)Nc1ccccc12 (stereo not drawn)	-0.5	-16.2	24.1*	-4.2	nt	-0.8	-2.5
O=C(c1ccc(S(=O)(=O)Cc2ccccc2Cl)c([N+](=O)[O-])c1)N1CCN(c2ccccn2)CC1	-2.3	13.0	nt	nt	-6.4	nt	nt
COc1ccc(CCNC(=O)CCSc2nc(-c3ccco3)cc(C(F)(F)F)n2)cc1	-2.7	-20.2	-1.4	-0.1	-4.9	nt	nt
COCCn1c(N)c(C(=O)NCc2cccs2)c2nc3ccccc3nc21	0.4	-1.6	10.9*	-3.1	1.0	4.5	10.3*
Cc1cc2c(c(=O)n1Cc1cccnc1)C(c1ccccc1)C(C#N)=C(N)O2 (stereo not drawn)	2.6	11.0	-1.9	-6.8	nt	nt	nt
CC(=O)c1ccc2c3c(cccc13)C(=O)N(c1c(C)nn(C)c1C)C2=O	-1.5	0.8	20.4*	-2.3	-1.6	-0.6	-1.4
O=S(=O)(Nc1ccc2c(c1)OCO2)c1ccccc1	-3.2	5.2	34.0*	0.9	nt	-0.2	-0.5
CC(=O)Nc1ccc(-c2nnc(SCc3c(C)cc(C)cc3C)n2C)cc1	0.6	10.0	-2.6	-9.0	nt	nt	nt
CCCC(=O)Nc1cc(S(=O)(=O)N(CC)CC)ccc1Cl	0.6	3.3	-2.4	-10.8	-5.4	nt	nt
CS(=O)(=O)N1CCc2cc(C(=O)N3CCCCC3)ccc21	0.6	-12.5	-4.5	-0.4	10.8	nt	nt
Cc1ccc(NC(=O)C2C3CC4OC(=O)C2C4C3)cc1Cl (stereo not drawn)	0.1	-0.5	38.4*	0.8	-11.5	-0.1	-0.4
CC(=O)NNC(=O)CCC(=O)Nc1ccccc1	0.0	0.4	17.4*	-1.0	nt	-0.7	-2.2

Compound activity: PubChem, The Scripps Research Institute Molecular Screening Center
